The test system of assay [1] is Wnt5a (protein binding on small-molecule microarray). Put plainly: Wnt5a binders on small-molecule microarray, primary screen, biophysical, 635/667 nm fluorescence (AID 1142).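 Also: fluorescence read at 667 nm with signal to noise per printed feature.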 To be noted: 635 nm fluorescence, higher = more signal.
A short description of assay [2]: cell viability in Huh7 cells, primary screen, cytotoxicity control for HCV replication inhibitor project, CellTiter-Glo luminescence, basal, 48 h (AID 1143).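 Also: Huh7 hepatoma cells carrying a hepatitis C replication reporter with no stimulus; test concentration not given here.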 To be noted: Huh7 HCV replicon, higher = more signal, called active from +8 up or from −8 down. Background: ATP-based viability assays read luminescence as a measure of living cells.
Assay [3] can be described thus: P. aeruginosa biofilm formation inhibitors, primary screen, PAO1 strain, BacTiter-Glo luminescence, LB-PBS (AID 1144). To be noted: 12 h, higher = more signal.
Assay [4] in a line: CREB reporter modulators without forskolin, primary screen, cell-based, PC12, CRE-LacZ reporter, unstimulated (AID 1145). To be noted: no forskolin, luminescence, 4.5 h, higher = more signal, called active from +8 up or from −8 down.
Assay [5] is described as follows: CREB reporter modulators under forskolin, primary screen, cell-based, PC12, CRE-LacZ reporter, forskolin-stimulated (AID 1146).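 Also: PC12 cells with 6xCRE LacZ reporter stimulated by forskolin 10 µM; beta-galactosidase reporter signal reflecting CREB driven transcription.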 To be noted: luminescence, 4.5 h, higher = more signal, called active from +8 up or from −8 down.
For assay [6], the target named is Streptavidin (Streptomyces avidinii) (UniProt P22629). Put plainly: streptavidin binders on small-molecule microarray, primary screen, artefact control for SMM compound annotation, biophysical, 635/667 nm fluorescence (AID 1147).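 Also: signal reflects streptavidin binding to arrayed compounds as a control protein.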 To be noted: streptavidin binding, higher = more signal.
The nature of assay [7]: small-molecule binders of probe aInhba, primary screen, biochemical, small-molecule microarray, 635/667 nm fluorescence (AID 1148).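 Also: score merges 667nm spot fluorescence with signal-to-noise for antibody binding to printed compounds.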 To be noted: higher = more signal.
Assay [8] deals with Torsin-1A (Homo sapiens) (UniProt O14656). Put plainly: torsin A binders from cell lysate, primary screen, small-molecule microarray, wild-type, 635/667 nm (AID 1149). To be noted: COS7 hTOR1A-WT lysate, 635 nm fluorescence, higher = more signal.
Assay [9] has the same target. The assay is described as follows: small-molecule binders of mutant TOR1A in lysate, primary screen, cell lysate, small-molecule microarray, COS7 lysate, 635/667 nm fluorescence (AID 1150).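 Also: score pools 667 nm emission and signal to noise measuring lysate protein binding.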 The conditions noted are these: COS7 hTOR1A mutant lysate, 635 nm fluorescence, higher = more signal.
Assay [10] relates to Sonic hedgehog protein (Shh). The assay is described as follows: small-molecule binders of Shh protein, primary screen, biochemical, small-molecule microarray, 635/667 nm fluorescence (AID 1151).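 Also: Shh protein binding to compounds spotted on small-molecule microarray slides; score combines spot fluorescence intensity with signal-to-noise across triplicate slides.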 To be noted: small-molecule microarray binding, 635 nm fluorescence; higher = more signal.
Assay [11] is described as follows: E. coli DRC41 culture turbidity changes, primary screen, E. coli filamentation inducer project, strain DRC41, OD650, 48 h (AID 1152).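 Also: E. coli MC1000 strain DRC41 lacking acrAB efflux pump and sulA.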 To be noted: E. coli DRC41 (acrAB sulA), higher = more signal, called active from +8 up or from −8 down.
A short description of assay [12]: small-molecule binders of probe aLefty1, primary screen, biochemical, small-molecule microarray, 635/667 nm fluorescence (AID 1153).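 Also: score merges spot fluorescence with signal-to-noise ratio from the scanned slide images.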 To be noted: higher = more signal.
Assay [13] is described as follows: PSAC antagonists in infected red cells, primary screen, cell-based, P. falciparum Indochina, OD700, 1 h (AID 1154). The conditions noted are these: P. falciparum Indochina infected RBC osmotic lysis, higher = more signal, called active from +8 up or from −8 down.
A short description of assay [14]: PSAC antagonists in infected red cells, primary screen, cell-based, P. falciparum Indochina, OD700, 2 h (AID 1155).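 Also: lysis reports solute entry through the parasite surface anion channel PSAC; channel blockers reduce lysis of infected cells.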 To be noted: P. falciparum Indochina infected erythrocytes, osmotic lysis OD700; higher = more signal, called active from +8 up or from −8 down.
A short description of assay [15]: osmotic lysis modulators in infected erythrocytes, primary screen, PSAC antagonist project, cell-based, P. falciparum Indochina, OD700, 3 h (AID 1156). To be noted: higher = more signal, called active from +8 up or from −8 down.
A short description of assay [16]: PSAC antagonists in infected red cells, primary screen, cell-based, P. falciparum Indochina, OD700, 18 h (AID 1157). To be noted: P. falciparum Indochina infected erythrocytes, osmotic lysis OD700, 18 h; higher = more signal, called active from +8 up or from −8 down.
The nature of assay [17]: modulators of S6 phosphorylation in cells, primary screen, cell-based, A549, cytoblot, luminescence, serum-stimulated (AID 1158).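 Also: serum-stimulated A549 lung adenocarcinoma cells; signal is phosphorylated S6 detected by cytoblot immunostaining with HRP secondary.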 The conditions noted are these: A549 phospho-S6 cytoblot, 5 h, higher = more signal.
Assay [18] concerns the target NADPH oxidase 2 (Homo sapiens) (UniProt P04839). The assay is described as follows: NOX2-dependent H2O2 signal modulators, primary screen, NOX inhibitor project, cell-based, HEK293-NOX2, PMA-stimulated, Amplex Red fluorescence (AID 1159). Also: test concentration not given here. The conditions noted are these: 45 min, higher = more signal, called active from +8 up or from −8 down.
The target in assay [19] is NADPH oxidase 4 (Homo sapiens) (UniProt Q9NPH5). Put plainly: NOX4-dependent H2O2 signal modulators, primary screen, NOX inhibitor project, cell-based, HEK293-NOX4, tetracycline-induced, Amplex Red fluorescence (AID 1160). To be noted: 45 min, higher = more signal, called active from +8 up or from −8 down.
In assay [20] the target is NADPH oxidase 5 (Homo sapiens) (UniProt Q96PH1). Put plainly: NOX5-dependent H2O2 signal modulators, primary screen, NOX inhibitor project, cell-based, HEK293-NOX5, Amplex Red fluorescence (AID 1161). The conditions noted are these: HEK293-NOX5, ionomycin, 45 min, higher = more signal.

Results on eight molecules are retold here after PubChem BioAssay.

Active and inactive are the calls of the source. Unless noted, no rule for the calls is given here.

Sequence of NADPH oxidase 2 (Homo sapiens) (P04839 whole entry, looked up): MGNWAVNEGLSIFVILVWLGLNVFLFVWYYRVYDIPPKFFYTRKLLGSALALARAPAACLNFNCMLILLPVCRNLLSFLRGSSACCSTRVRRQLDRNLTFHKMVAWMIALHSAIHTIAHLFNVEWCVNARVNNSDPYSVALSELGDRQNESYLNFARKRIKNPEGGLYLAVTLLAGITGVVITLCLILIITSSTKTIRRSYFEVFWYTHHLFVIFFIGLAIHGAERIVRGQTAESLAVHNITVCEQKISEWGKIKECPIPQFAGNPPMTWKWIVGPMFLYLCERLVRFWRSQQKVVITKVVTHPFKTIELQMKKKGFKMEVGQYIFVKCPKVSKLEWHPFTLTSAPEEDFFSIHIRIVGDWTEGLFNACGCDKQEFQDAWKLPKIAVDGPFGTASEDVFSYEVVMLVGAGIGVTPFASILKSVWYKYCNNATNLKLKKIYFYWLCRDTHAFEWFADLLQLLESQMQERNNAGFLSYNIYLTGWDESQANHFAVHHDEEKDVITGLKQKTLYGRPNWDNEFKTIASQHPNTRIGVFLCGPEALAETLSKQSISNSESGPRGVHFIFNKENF
Sequence of NADPH oxidase 4 (Homo sapiens) (Q9NPH5 whole entry, looked up): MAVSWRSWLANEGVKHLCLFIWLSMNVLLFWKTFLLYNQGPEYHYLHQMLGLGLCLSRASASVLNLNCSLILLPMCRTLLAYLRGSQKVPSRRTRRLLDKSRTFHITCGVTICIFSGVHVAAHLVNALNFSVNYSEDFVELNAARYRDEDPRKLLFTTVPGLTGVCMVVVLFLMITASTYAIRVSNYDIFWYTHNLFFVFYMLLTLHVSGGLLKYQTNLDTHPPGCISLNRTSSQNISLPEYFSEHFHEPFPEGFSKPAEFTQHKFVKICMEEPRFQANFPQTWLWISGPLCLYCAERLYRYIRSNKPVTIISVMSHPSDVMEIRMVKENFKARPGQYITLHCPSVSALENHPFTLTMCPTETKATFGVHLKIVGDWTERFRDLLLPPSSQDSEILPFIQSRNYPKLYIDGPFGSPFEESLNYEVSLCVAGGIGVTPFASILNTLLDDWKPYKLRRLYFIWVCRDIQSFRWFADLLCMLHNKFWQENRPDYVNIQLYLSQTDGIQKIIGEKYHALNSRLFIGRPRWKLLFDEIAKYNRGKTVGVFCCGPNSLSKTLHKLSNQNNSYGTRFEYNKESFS
Sequence of Streptavidin (Streptomyces avidinii) (P22629 whole entry, looked up): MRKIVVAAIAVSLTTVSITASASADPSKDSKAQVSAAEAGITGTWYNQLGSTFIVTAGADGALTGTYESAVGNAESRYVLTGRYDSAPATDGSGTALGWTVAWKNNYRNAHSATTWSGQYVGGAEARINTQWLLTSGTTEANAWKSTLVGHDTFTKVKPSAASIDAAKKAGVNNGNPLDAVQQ
Sequence of Torsin-1A (Homo sapiens) (O14656 whole entry, looked up): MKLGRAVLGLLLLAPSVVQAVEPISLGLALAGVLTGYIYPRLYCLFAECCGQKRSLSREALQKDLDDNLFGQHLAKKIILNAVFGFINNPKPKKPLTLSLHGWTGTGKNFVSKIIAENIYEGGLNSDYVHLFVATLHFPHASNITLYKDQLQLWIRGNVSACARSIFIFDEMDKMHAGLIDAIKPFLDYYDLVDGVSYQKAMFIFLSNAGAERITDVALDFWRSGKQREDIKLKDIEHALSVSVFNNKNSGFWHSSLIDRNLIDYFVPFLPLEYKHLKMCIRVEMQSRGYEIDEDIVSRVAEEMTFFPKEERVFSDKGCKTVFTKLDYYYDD
Sequence of NADPH oxidase 5 (Homo sapiens) (Q96PH1 whole entry, looked up): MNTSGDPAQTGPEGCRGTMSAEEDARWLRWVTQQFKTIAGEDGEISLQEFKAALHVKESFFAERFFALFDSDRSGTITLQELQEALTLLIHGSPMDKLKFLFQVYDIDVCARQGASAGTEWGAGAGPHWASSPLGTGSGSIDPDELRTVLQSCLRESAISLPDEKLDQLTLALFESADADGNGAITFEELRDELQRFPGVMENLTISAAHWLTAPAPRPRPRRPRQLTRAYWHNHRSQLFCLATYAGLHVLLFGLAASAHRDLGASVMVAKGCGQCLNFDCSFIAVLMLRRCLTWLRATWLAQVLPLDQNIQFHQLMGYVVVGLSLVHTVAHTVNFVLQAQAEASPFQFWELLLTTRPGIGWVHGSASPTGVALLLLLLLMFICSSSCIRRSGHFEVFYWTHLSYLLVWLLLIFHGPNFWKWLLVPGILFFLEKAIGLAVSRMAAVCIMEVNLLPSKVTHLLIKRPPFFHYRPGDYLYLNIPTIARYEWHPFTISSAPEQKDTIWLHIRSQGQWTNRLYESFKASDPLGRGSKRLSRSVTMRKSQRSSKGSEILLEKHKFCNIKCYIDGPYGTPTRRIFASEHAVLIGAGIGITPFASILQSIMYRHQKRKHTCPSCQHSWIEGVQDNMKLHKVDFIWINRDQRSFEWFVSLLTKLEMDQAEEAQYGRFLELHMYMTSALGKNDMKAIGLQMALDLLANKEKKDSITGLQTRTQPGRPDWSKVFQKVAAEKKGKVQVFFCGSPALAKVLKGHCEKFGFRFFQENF

`CN(C)C(=O)[C@]1(Cc2ccccc2CN=[N+]=[N-])N=C(c2ccc(OCCCO)cc2)O[C@@H]1c1ccccc1`: the composite z-score in [1] was 0.682; in assay [6] it was 0.792; in assay [7] it was 0.111; with Torsin-1A (Homo sapiens) [8], 0.178; with Torsin-1A (Homo sapiens) [9], 0.729; in assay [10], -0.18. Moreover, in assay [12], the composite z-score turned out to be 0.457. The z-score is -5.61 (inactive) in assay [2]; -0.528 (inactive) in assay [3]; 0.502 (inactive) in [4]; -0.579 (inactive) in assay [5]; -0.532 (inactive) in [11]; 27.1 (active) in [13]. Also, the z-score in assay [14] was 22.9 (active); in assay [15], 1.76 (inactive); in assay [16], 0.96 (inactive); in assay [17], 1.87; in assay [18] it was -4 (inactive); in assay [19], -2.05 (inactive). In [20], this molecule registered a z-score of -1.94.
`CC(C)N1C(=O)C[C@@](C(=O)NC2CC2)(c2ccc([N+](=O)[O-])cc2)[C@H]1c1ccc(CO)cc1`: the composite z-score in assay [1] is -0.0471; in assay [6], -0.677; in [7], -0.252; with Torsin-1A (Homo sapiens) [8] it was -1.39; with Torsin-1A (Homo sapiens) [9] it was 1.4; in assay [10] it was -0.161. The composite z-score in assay [12] was -0.231. The z-score in assay [2] was -4.5 (inactive); in [3] it was -0.0956 (inactive); in assay [4], 1.82 (inactive); in [5], -0.673 (inactive); in assay [11] it was 1.3 (inactive); in [13] it was 2.45 (inactive). For the same molecule, the z-score in assay [14] is -0.224 (inactive); in [15] it was 2.85 (inactive); in assay [16], -0.9 (inactive); in assay [17], 2.28; in assay [18], -0.281 (inactive); in [19], -1.89 (inactive). This molecule also came in with a z-score in assay [20] of -1.78.
On to `CC(C)C(CO)N1C(=O)[C@@H]2C3C(=O)OCCC/C=C\[C@H]3OC23C=CCN(Cn2nnc4ccccc42)C(=O)[C@@H]13` (stereo not given in full), for which the composite z-score in [1] was -0.665; in assay [6], -1.23; in [7], -0.128; in the assay with Torsin-1A (Homo sapiens) [8] it was -1.7; in the assay with Torsin-1A (Homo sapiens) [9] it was -1.07; in assay [10] it was 0.0683. The same molecule showed a composite z-score in [12] of -0.147. Moreover, the z-score in assay [2] is -0.252 (inactive); in assay [3] it was 0.0208 (inactive); in [4] it was -1.44 (inactive); in assay [5] it was -0.0111 (inactive); in assay [11], 0.302 (inactive); in [13] it was 0.897 (inactive). Also, the z-score is -0.364 (inactive) in [14]; -0.443 (inactive) in assay [15]; 0.234 (inactive) in assay [16]; 1.36 in assay [17]; 1.23 (inactive) in assay [18]; 0.806 (inactive) in assay [19]. Also, in assay [20], the z-score amounted to 1.51.
With `CN(C)c1ccc(C(O)C2C=CC3C(=O)NC(=O)C3N2Nc2ccccn2)cc1` (stereo not given), the composite z-score in [1] is 0.0094; in [6], 0.0863; in assay [7] it was -0.152; with Torsin-1A (Homo sapiens) [8] it was 1.05; in the assay with Torsin-1A (Homo sapiens) [9], 0.927; in assay [10] it was 0.862. In assay [12], this molecule came in with a composite z-score of 0.201. The z-score was 1 (inactive) in [2]; 0.161 (inactive) in assay [3]; -1.49 (inactive) in [4]; 0.337 (inactive) in assay [5]; -1.5 (inactive) in assay [11]; 0.85 (inactive) in assay [13]. The z-score in assay [14] was 0.123 (inactive); in [15], -0.693 (inactive); in assay [16], 0.408 (inactive); in assay [17] it was -0.888; in [18] it was -2.21 (inactive); in assay [19] it was -4.43 (inactive). Further, the z-score in assay [20] was -4.16.
As for `COCC(=C=CC[C@H](O)c1ccccc1OCCO)C[C@H](O)c1ccccn1`, the composite z-score was 0.0611 in assay [1]; -0.303 in assay [6]; -0.154 in assay [7]; -0.556 with Torsin-1A (Homo sapiens) [8]; 0.71 with Torsin-1A (Homo sapiens) [9]; 0.43 in assay [10]. The molecule further had a composite z-score in assay [12] of -0.224. In addition, the z-score in assay [2] is -0.0701 (inactive); in [3], -0.214 (inactive); in [4] it was 1.04 (inactive); in assay [5], 0.126 (inactive); in assay [11] it was 0.769 (inactive); in assay [13], 3.61 (inactive). Further, the z-score is 1.12 (inactive) in [14]; 1.74 (inactive) in assay [15]; 0.382 (inactive) in assay [16]; 0.658 in assay [17]; 0.251 (inactive) in assay [18]; -0.831 (inactive) in assay [19]. The z-score in assay [20] is -0.926.
On to `CC(C)[Si](C#C[Si](C(C)C)(C(C)C)C(C)C)(O[C@H](c1ccccc1)c1cn(Cc2ccccc2)nn1)C(C)C`, for which the composite z-score in assay [1] is -0.0366; in [6] it was 0.652; in assay [7], -0.016; with Torsin-1A (Homo sapiens) [8], 0.412; with Torsin-1A (Homo sapiens) [9], 0.107; in assay [10], 0.558. In [12], this molecule displayed a composite z-score of 0.0997. For the same molecule, the z-score was -0.071 (inactive) in assay [2]; -1.32 (inactive) in assay [3]; -0.752 (inactive) in [4]; -0.166 (inactive) in assay [5]; 1.25 (inactive) in assay [11]; 0.62 (inactive) in assay [13]. The z-score in assay [14] is 0.267 (inactive); in [15], -0.351 (inactive); in assay [16], 0.136 (inactive); in assay [17], -0.25; in [18], -0.734 (inactive); in assay [19], -1.17 (inactive). Besides, the z-score in assay [20] is -0.932.
For the molecule `C=C(COC)/C(=C/C[C@H](OC(=O)c1ccncc1)c1ccc(CO)o1)c1cnc2ccccc2c1`, the composite z-score was 0.304 in assay [1]; 1.16 in assay [6]; -0.0933 in assay [7]; 0.299 with Torsin-1A (Homo sapiens) [8]; 0.732 in the assay with Torsin-1A (Homo sapiens) [9]; 2.07 in assay [10]. The composite z-score in [12] came out at 0.213. For the same molecule, the z-score in assay [2] is 0.114 (inactive); in [3], -0.268 (inactive); in assay [4] it was 0.303 (inactive); in [5] it was -0.499 (inactive); in [11] it was -0.504 (inactive); in [13] it was 6.19 (inactive). For the same molecule, the z-score was 0.807 (inactive) in assay [14]; 1.35 (inactive) in assay [15]; 0.307 (inactive) in assay [16]; -0.959 in [17]; 1.13 (inactive) in assay [18]; -0.163 (inactive) in assay [19]. The z-score in assay [20] is -0.377.
Regarding `C=CCNC(=O)[C@@H]1[C@H]2C(=O)O[C@H](c3ccccc3)[C@H](c3ccccc3)N2[C@H](c2ccccc2OCCO)[C@@]12C(=O)N(C(=O)OCCOC)c1ccc(C#CC3(O)CCCCCC3)cc12`, the composite z-score is 0.238 in assay [1]; 0.159 in [6]; 0.115 in assay [7]; 0.759 in the assay with Torsin-1A (Homo sapiens) [8]; 0.631 in the assay with Torsin-1A (Homo sapiens) [9]; 1.58 in assay [10]. In addition, the composite z-score in assay [12] came out at 0.038. The z-score in assay [2] was -4.26 (inactive); in assay [3], -0.0868 (inactive); in assay [4], -1.02 (inactive); in assay [5] it was -0.965 (inactive); in assay [11] it was 0.592 (inactive); in assay [13] it was 1.95 (inactive). For the same molecule, the z-score in [14] is 2.02 (inactive); in assay [15], 0.167 (inactive); in assay [16], 0.996 (inactive); in assay [17], 0.152; in assay [18], 1.09 (inactive); in [19], 0.906 (inactive). In assay [20], the z-score stood at 0.337.
